Only some compounds are listed: those with a hit (about 14% of all), similar ones and a draw of the others.
Shiga inhibitor: Shiga toxin inhibition | 290,000 compounds, 9.2% hits | inhibition, % at 38.7 µM | Vero cells, Shiga toxin protein synthesis inhibition reporter; in the data active = inhibition mostly above about 28%, no sharp cut-off; inactive = mostly below about 43%; also: 0% is about no effect
Cycloheximide cs: affects cycloheximide protein synthesis inhibition readout, counter-screen | cell reporter, cycloheximide protein synthesis inhibition counterscreen | max response, % | 300,000 compounds, 12% hits | AID 2314; in the data active = max response mostly above about 13%, no sharp cut-off; inactive = mostly below about 14%; also: read at 38.3 µM for the half of the compounds with a filed dose; 0% is about no effect
LmPK inh: blocks Leishmania mexicana pyruvate kinase activity; Q27686; Potency, µM (series often up to 57.5 µM), for inactives: top-dose activity change, negative = inhibition, actives largely listed as inhibitors; purified LmPK, Kinase-Glo ATP luminescence, 1 h; 290,000 compounds, 0.37% hits; also: potency is read from the fitted curve at half-maximal effect; % is scaled to controls: 0 for no effect and ±100 for the full control effect
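Purified LmPK (0.1 nM) converted ADP (0.1 mM) to ATP with PEP (0.5 mM) in imidazole buffer pH 7.2 with KCl and MgCl2, 1 h at room temperature. ATP was read by Kinase-Glo luminescence; data normalized to uninhibited and no-enzyme controls.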
Giardia FBPA inh: Giardia lamblia aldolase inhibition; purified Giardia FBPA; Potency, µM (doses to about 59.6 µM), without a hit: at the top dose activity, negative = inhibition, actives largely listed as inhibitors; AID 2451; A8B2U2; 290,000 compounds, 0.71% hits; also: potency is read from the fitted curve at half-maximal effect; % is scaled to controls: 0 for no effect and ±100 for the full control effect; nearly all actives have a fitted effect of over 55% in size
Target sequence (A8B2U2 whole entry, looked up): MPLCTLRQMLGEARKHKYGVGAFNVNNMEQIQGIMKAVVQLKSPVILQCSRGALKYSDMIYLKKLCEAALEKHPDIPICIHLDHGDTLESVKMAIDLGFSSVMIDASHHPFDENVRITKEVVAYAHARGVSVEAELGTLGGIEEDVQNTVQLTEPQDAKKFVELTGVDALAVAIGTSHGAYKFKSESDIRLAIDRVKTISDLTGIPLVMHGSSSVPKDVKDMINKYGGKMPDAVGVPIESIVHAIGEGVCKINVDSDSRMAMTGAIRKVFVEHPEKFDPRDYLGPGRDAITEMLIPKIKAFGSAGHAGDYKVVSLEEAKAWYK
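Giardia FBPA (40 nM reagent) was preincubated 10 min at RT with compound (up to 57.5 uM final), then substrate plus GAPDH/TPI/NAD/arsenate coupling system with diaphorase/resazurin was added; resorufin fluorescence (525/598 nm) was read after 20 min.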
NS1 function inh: inhibitors of influenza NS1 protein function | Potency, µM (doses to about 46.1 µM), inactives show at the highest dose activity, positive = more growth | 270,000 compounds, 0.4% hits | AID 2326; calls by dose curve; also: potency is read from the fitted curve at half-maximal effect; actives are rising curves; nearly all actives have a fitted effect of over 50% in size
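OD600 was taken as the measure of yeast growth restored by compound in an NS1-expressing S. cerevisiae strain. Cells had been washed out of glucose medium and diluted 1:100 into galactose -URA medium, pH 6.0.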
* hit, by the source's call; ? = inconclusive; / = not tested or not shown; [ ] = remark or other dose. Unless noted, calls follow the shape of the dose curve; as a rule, active = well fitted curve in the direction sought with a large enough effect; inconclusive = small, poorly fitted or top-dose-only effect, or another doubt; inactive = no such curve, though single readings can be large; an effect the other way counts as inactive or inconclusive.

SMILES	Shiga inhibitor	Cycloheximide cs	LmPK inh	Giardia FBPA inh	NS1 function inh
CCOc1ccccc1Nc1nc(-c2sc(NC(=O)c3ccc([N+](=O)[O-])cc3)nc2C)cs1	44	6	-2%	-8%	16%
O=C(NCC1COc2ccccc2O1)c1cccs1 (centres undefined)	72*	40*	4%	16%	-8%
NNc1nc(-c2ccccc2)cc(-c2ccccc2)n1	25	-4	0%	-7%	23%
Cn1c(/C=C/c2cccc(Br)c2)nc2ccccc2c1=O	80*	46*	4%	-2%	-43%
Brc1ccc(CSc2ncnc3nc[nH]c23)cc1	18	16*	-1%	-1%	?
COc1cccc(C2/C(=C(/O)c3ccc4c(c3)OCO4)C(=O)C(=O)N2CCN2CCOCC2)c1 (centres undefined)	10	9.6*	-5%	/	21%
CC(C)CCCC(C)C1CCC2C3CC=C4CC(O)CC[C@@]4(C)C3CC[C@@]12C (some centres undefined)	/	/	/	7%	/
COCCn1c(C)cc(C(=O)COC(=O)C23CC4CC(CC(O)(C4)C2)C3)c1C	57*	38*	3%	9%	0%
CCN(CC)c1ccc(/C=N/NC(=O)Cc2cccs2)c(O)c1	78*	32*	0%	-14%	8%
O=S(=O)(CCc1nnc(-c2ccccc2)o1)c1ccc2ccccc2c1	-20	1	8%	-1%	-3%
Cc1cccc(NC(=O)c2cc3c(s2)-c2c(C)cccc2OC3)n1	16	10*	-16%	3%	5%
CCOC(=O)CCc1c(C)c2ccc(OC3CCCCC3=O)cc2oc1=O (centres undefined)	27	21*	3%	2%	-1%
Cc1cccc(NC(=O)c2cc(NC(=O)c3ccco3)ccc2Cl)n1	21*	25	3%	6%	-57%
CCCOC(=O)c1ccc(NC(=O)C(CC)CC)cc1	70*	40*	1%	4%	-5%
Cc1nc2cc(NCc3nc4ccccc4n3Cc3ccccc3)ccc2n1C	44*	27*	-12%	-21%	7%
CC(=O)Nc1cccc(Oc2nc(C(F)(F)F)nc3ccccc23)c1	-4	0	-5%	0%	-21%
COCC(=O)N1CCC2(CCCN(Cc3cc(C(F)(F)F)cc(C(F)(F)F)c3)C2)CC1	/	/	/	-3%	/
Cc1cc(C)c(NC(=O)c2ccoc2C)c(C)c1	-7	-4	-11%	6%	-11%
C=CCNC(=O)/C(C#N)=C/c1ccc2c(c1)OCCO2	85*	40*	-10%	10%	/
O=[N+]([O-])c1cccc(-c2cn3ccccc3n2)c1	30	-3	2%	1%	0%
CN(C)C(CNC(=S)Nc1cccc(Cl)c1)c1cccnc1 (centres undefined)	-5	-2	5%	-1%	/
COc1ccc(-c2nnc(-c3ccc(OCC(C)C)cc3)o2)cc1	-7	19	-1%	/	15%
COC(=O)c1cc(-c2cccc(OC)c2)c2c(=O)[nH]c(=O)n(C)c2n1	-4	-1	3%	16%	0%
COc1ccc2[nH]cc(C(=O)CNc3nc(C)cs3)c2c1	141*	36*	-3%	-20%	-14%
CCC(=O)N1CCC2(CC1)Oc1ccc(Cl)cc1C(=O)C21CC(c2ccc(Cl)cc2)=NO1 (centres undefined)	-7	0	2%	-2%	-17%
SMILES	Shiga inhibitor	Cycloheximide cs	LmPK inh	Giardia FBPA inh	NS1 function inh
C=CC(C1=CC(=O)C(OC)=CC1=O)c1ccc(OC)cc1 (centres undefined)	/	/	/	20µM*	/
Cc1ccc(NC(=O)CSc2ccc(-c3ccc4c(c3)OCO4)nn2)cc1F	-16	-3	-5%	2%	8%
Clc1ccc2nc(N3CCCCC3)sc2c1	82*	39*	-25%	0%	-3%
CN(/N=C/c1ccncc1)c1cnn(-c2ccc(F)c(Cl)c2)c(=O)c1Cl	46*	27*	-1%	4%	1%
COc1ccc2[nH]cc(CCNc3ccnc(-c4ccc5c(c4)OCO5)n3)c2c1	/	/	/	-16%	/
CCOC(=O)C1=C(C)C/C(=N\NC(=O)c2ccccc2O)CC1	38	23*	?	?	-37%
Cc1ccc(NC2=C(N3CCOCC3)C(=O)c3ccccc3C2=O)cc1	72*	47*	-20%	?	10%
COC(CNC(=O)C(=O)Nc1cc2c3c(c1)CC(=O)N3CCC2)OC	10	7	-5%	3%	12%
O=C(N/N=C/c1ccc(Cl)cc1Cl)c1cccc(F)c1	137*	33*	-21%	1%	-7%
CCOC(=O)CCCNC(=O)N1CCc2nc(-c3ccccc3)c3c(c2C1)CO[C@@H](C)C3	/	/	-4%[11.5 µM]	6%[12.9 µM]	/
CCOC(=O)N/N=C(C)/C=C/c1ccccc1	16	28*	-3%	5%	-7%
CC(C)C(NC(=O)c1ccccc1F)C(=O)Nc1nccs1 (centres undefined)	15	-5	13%	1%	/
CCOC(=O)C1(Cc2ccccc2C)CCCN(C(=O)CCc2cccnc2)C1 (centres undefined)	33*	32*	0%	-4%	-5%
Cc1ccc2nc(-c3ccccn3)cc(C(=O)NCCc3ccc(F)cc3)c2c1	12	-4	-6%	18%	1%
Nn1c(CSc2ccccn2)nc2ccccc2c1=O	83*	44*	2%	-4%	-9%
O=C(CCc1nnc(-c2ccccc2)o1)c1ccc(Cl)cc1	4	0	2%	4%	-7%
CCc1nnc(NS(=O)(=O)c2ccc(N/C=C\C(=O)c3cccc(OC)c3)cc2)s1	72*	32*	0%	13%	0%
CCOc1ccc(N(CC(=O)Nc2ccc(C)cc2C)S(C)(=O)=O)cc1	6	9	-2%	-5%	3%
CCOc1cc(CNc2cccc3ccccc23)cc(Br)c1OCC(=O)NC(C)(C)C	-3	11	-1%	-4%	19%
Cn1cccc1C(=O)NCc1ccc(Cl)cc1	-5	11	0%	7%	-11%
C[C@@H]1C[C@@H]2OC(=O)[C@]3(C)[C@H]2[C@@H](OC3(C)O)[C@]2(C)C(=O)C=C[C@H]12 (some centres undefined)	26*	31*	1%	14%	2%
Fc1ccc(/C=C\c2nccc3c2[nH]c2ccccc23)cc1	45	13	6%	-11%	-4%
Cc1ccc(-c2nc3ccccc3c(=O)n2-c2cc(C)ccn2)cc1	48	30*	-7%	5%	6%
CN(C)S(=O)(=O)c1ccc(NCC2COc3ccccc3O2)c([N+](=O)[O-])c1 (centres undefined)	49	27*	0%	-2%	24%
CNc1sc(C(=O)c2cccs2)c(N)c1-c1nc2ccccc2s1	176*	40*	-4%	-12%	0%
CCCCNC(=O)N(O)C1N(/N=C/c2ccccc2OC)C(=S)SC1(C)C (centres undefined)	0	-4	-2%	-8%	2%
CCOC(=O)c1nc(NCc2ccccc2)c2ccccc2n1	116*	40*	-2%	8%	/
O=C(/C=C1\SC(=O)N(CC(=O)Nc2ccc(F)cc2)C1=O)Nc1ccc(Cl)cc1	86*	32*	-4%	3%	5%
CCOc1ccc(NC(=O)Nc2cccs2)cc1	61*	47*	?	-12%	-53%

Screens deposited in PubChem by National Center for Advancing Translational Sciences (NCATS).
